According to PubChem BioAssay (NCI):
“And” between values parts separate entries of the source, which are not always exact repeats. Equal values may be shown once. Compounds without any hit were thinned out: in the full panel of roughly 83,000, 20% have a hit.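 Activity criterion: percent growth below 10, measured after cells in 96-well plates were exposed to a single compound concentration for 48 hours.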 The source made the active and inactive calls. Where a SMILES comes first, the peptide text is derived from it. [ ]: non-standard residue; d: D form. ξ: configuration not given here. ξV = CC(C)C(N)C(=O)O

System: A498 renal
Assay: NCI-60 one-dose screen, 48 h (100 = growth as untreated, 0 = no growth, -100 = all killed)
Details: 0.0025 µM
Experimental: Growth inhibition of the A498 human tumor cell line is measured as a screen for anti-cancer activity. Cells are grown in 96 well plates and exposed to the test compound for 48 hours. Compounds are tested at a single concentration, which is 10^-5 M for most compounds. The reported endpoint is percent growth (GI% or GIPRCNT), where numbers from 0 - 100% represent growth inhibition, and numbers from -100% - 0 represent cell death. For example, a value of 40 represents 60% growth inhibition. A value of 0 means no net growth occurred over the course of the experiment. A value of -40 indicates 40% of cells at the beginning of the experiment died by the end of the experiment. A value of -100 means all cells are dead at the end of the experiment.
NCI-60 Human Tumor Cell Lines Screen was performed using the standard one-dose NCI protocol, which is described in more detail at https://dtp.cancer.gov/discovery_development/nci-60/default.htm.
Compounds with GIPRCNT values below 10 were considered active. Activity score was based on GIPRCNT using the following formula: […]
Score is 0 for GIPRCNT values of 100 or above, 50 for GIPRCNT values of 0, and 100 for GIPRCNT values of -100.

SMILES	growth
COc1cccc2c1C(=O)c1c(O)c3c(c(O)c1C2=O)C[C@@](O)(C(=O)CO)C[C@@H]3OC1CC(N)C(O)C(C)O1 (stereo not given in full)	93.5% (inactive)

Same assay, conditions: 1 µM

SMILES	growth
COc1cccc2c1C(=O)c1c(O)c3c(c(O)c1C2=O)C[C@@](O)(C(=O)CO)C[C@@H]3OC1CC(N)C(O)C(C)O1 (stereo not given in full)	76.5% (inactive)

Same assay, conditions: 2.5 µM

SMILES	growth
COc1cccc2c1C(=O)c1c(O)c3c(c(O)c1C2=O)C[C@@](O)(C(=O)CO)C[C@@H]3OC1CC(N)C(O)C(C)O1 (stereo not given in full)	52.6% (inactive)

Same assay, conditions: 10 µM

SMILES	growth
CCCCCCCCCCSC(=N)N	95.1% (inactive)
OCC(O)C(O)C(O)C(/C=N/Nc1ccccc1)=N/Nc1ccccc1 (stereo not given)	43.9% (inactive)
CC(C)(C)CC(C)(C)c1ccc(OCCO)cc1	115% (inactive)
COC(=O)C1C(O)C(C)C(O)C(C)C=C(C)C2=C3C(=C(C)C(=O)c4c(O)c(c(C)c(OC(C)=O)c43)NC(=O)C(C)=C/C=C\C(C)C(O)C(C)C1O)OCO2 (stereo not given)	123% (inactive)
Nc1nc(=S)c2ncn(C3OC(CO)C(O)C3O)c2[nH]1 (stereo not given)	125% (inactive) and 29.6% (inactive)
O=c1ccn(C2CC(O)C(COC(c3ccccc3)(c3ccccc3)c3ccccc3)O2)c(=O)[nH]1 (stereo not given)	98.6% (inactive)
OC(CN1CCCC2CCCCC21)c1cc2ccccc2c2ccccc12 (stereo not given)	58.8% (inactive)
CCN1/C(=C/C=C/C=C/c2sc3ccccc3[n+]2CC)Sc2ccccc21	9.48% (active)
NNc1c2ccccc2nc2ccccc12	49.3% (inactive)
CN1CCN(CCCN2c3ccccc3Sc3ccc(C(F)(F)F)cc32)CC1	70.2% (inactive)
O=C(/C=C/c1ccccn1)c1ccccc1	78.9% (inactive)
Oc1ccc(N=Nc2ccccn2)c(O)c1	59.2% (inactive)
O=C(Nc1ccc(C(=O)O)c(O)c1)c1ccccc1	121% (inactive) and 139% (inactive)
CCCCCCCCCCCCSC(=NC)NC	72.3% (inactive)
COC(=O)C1=COC(C)C2C[n+]3ccc4c([nH]c5ccccc54)c3CC12 (stereo not given)	72.8% (inactive) and 94.7% (inactive)
CC1=CC(C)=Nc2ccc(Cl)cc2N1	106% (inactive)
N=S(c1ccccc1[N+](=O)[O-])c1ccccc1[N+](=O)[O-]	107% (inactive)
NNc1ccc2ccccc2c1	88.5% (inactive)

SMILES	growth
O=C(O)COc1ccc(OCC(=O)O)cc1	-14.2% (active)
CCCCCC(C)c1ccc(O)c(C)c1 (stereo not given)	81.9% (inactive)
NC(=O)SCC(=O)NNc1ccccc1	93.7% (inactive)
CCCC1CCC(=C2C(=O)CCC2=O)O1 (stereo not given)	108% (inactive) and 105% (inactive)
Nc1c2ccccc2nc2ccccc12	-0.261% (active) and 37.5% (inactive) and 18.3% (inactive)
COc1cccc2c1C(=O)c1c(O)c3c(c(O)c1C2=O)C[C@@](O)(C(C)=O)C[C@@H]3OC1CC(N)C(O)C(C)O1 (stereo not given in full)	-71.7% (active)
CC(C)C(NC(=O)CN)C(=O)O (stereo not given) (H-Gly-[ξV]-OH)	102% (inactive) and 99.9% (inactive)
CC(=O)Nc1cc(C)ccc1C	83.8% (inactive)
O=C1C=CC(=CC=C2C=CN(CCCCCCCCCCCO)C=C2)C=C1	95.1% (inactive)
CCCCCCCCCCCC[N+](C)(C)Cc1ccccc1	79% (inactive)
CCO/C=C1\SC(=S)N(c2cccc(O)c2)C1=O	118% (inactive)
O=C1C=C(O)c2ccccc2C1=O.[Ag]	93.3% (inactive)
CC(=O)OCC(OC(C)=O)C(OC(C)=O)C(OC(C)=O)C(OC(C)=O)C(/C=N/Nc1ccccc1)=N/Nc1ccccc1 (stereo not given)	83.4% (inactive)
OCC1OC(n2cnc3c(=S)nc[nH]c32)C(O)C1O (stereo not given)	105% (inactive) and 119% (inactive)
CSC1SCC2C(=O)N(C)C(C(C)C)C(=O)OCC(NC(=O)c3cnc4ccccc4n3)C(=O)NC(C)C(=O)N(C)C1C(=O)N(C)C(C(C)C)C(=O)OCC(NC(=O)c1cnc3ccccc3n1)C(=O)NC(C)C(=O)N2C (stereo not given)	-76.6% (active)
Clc1cc(Cl)c(Cl)nn1	109% (inactive)
Cc1cc(O)c(C(C)C)cc1Cl	118% (inactive)
NC1=C(Cl)C(=O)c2ccccc2C1=O	104% (inactive)

Same assay, conditions: 100 µM

SMILES	growth
O=c1ccn(C2CC(O)C(COC(c3ccccc3)(c3ccccc3)c3ccccc3)O2)c(=O)[nH]1 (stereo not given)	102% (inactive)
